# Test results: ChEMBL document CHEMBL3988442, “University of Dundee, Small-Polar-MMV Screening Library” (2021)
# Target: AMP-activated protein kinase, AMPK (Homo sapiens) (UniProt P54646+O43741+P54619+Q9UGJ0+Q9Y478+Q13131+Q9UGI9)
# Test: AMP-dependent Kinase enzyme assay. An in vitro enzyme assay that detects ADP turnover that is directly proportional to AMPK activity. This uses naive AMPK that is activated during the assay with MK-8722
# Format: functional
# Design: scale not given: direction of the effect not stated beside the values
# Settings: 30 µM
row,Structure (SMILES),Percent Effect [%]
1,CC(=O)N1CCCC(Cc2cncc(Br)c2)CC1 (stereo not given),-0.231
2,COc1ccc(C(CNC(=O)Nc2cn[nH]c2)N2CCOCC2)cc1 (stereo not given),3.92
3,Cc1cn2c(n1)CCC(NC(=O)c1ccc(CS(C)(=O)=O)cc1)C2 (stereo not given),-4.52
4,Cc1cc(NC(=O)NCc2ccccc2OC(F)F)n(C)n1,5.29
5,CN(C)CCNC(=O)CNC(=O)N1CCc2c([nH]c3ccc(Cl)cc23)C1,9.82
6,CN(Cc1cscn1)C1CCCN(Cc2noc(C3CC3)n2)C1 (stereo not given),-5.57
7,Nc1nc2c(c(=O)[nH]1)CCN(C(=O)c1cccc3nccnc13)C2,-11.5
8,Cc1cccc(CNC(CN2CCN(C)CC2)c2ccccc2)c1 (stereo not given),-13.3
9,CS(=O)(=O)N1CCCCCC1C1CCN(c2ncccc2C#N)CC1 (stereo not given),9.82
10,Cc1cccc(C(=O)NCCCN2CCN(c3ccccc3)CC2)c1,-2.04
11,CCOc1ccc(-c2ccnc(CC)n2)cc1C(=O)O,-5.65
12,CS(=O)(=O)N1CCc2c(cccc2NC(=O)CC(F)(F)F)C1,4.53
13,COc1ccccc1Oc1ncccc1CNC(=O)C(C)N1CCCC1 (stereo not given),-6.43
14,CCOc1ccnc(N2CCN(C(=O)c3cccnc3O)CC2)n1,-4.02
15,CC(C)c1nn(C)c(Cl)c1CNCc1ccc2c(c1)OCCO2,2.72
16,CC(C)COC(C)C(=O)NCc1cc(F)cc(F)c1 (stereo not given),8.53
17,Cc1nc(CN2CCOC(CNc3cccnn3)C2)cs1 (stereo not given),-13.4
18,CCS(=O)(=O)N1CCC(c2nnc(Cn3cccn3)n2C2CC2)CC1,-35.4
19,OC[C@H]1CC[C@]2(CC1)CN(Cc1ccccn1)Cc1ccccc1O2,15.4
20,O=C(Cc1cccc(F)c1)N1CCCCC1c1ccn2ccnc2n1 (stereo not given),14.6

row,Structure (SMILES),Percent Effect [%]
1,NC(=O)Nc1cccc(Oc2ccccn2)c1,11.3
2,CC(c1cccnc1)N(C)Cc1csc(-c2ccccn2)n1 (stereo not given),-12.1
3,c1cnnc(NCC2CN(Cc3cccc4c3OCCO4)CCO2)c1 (stereo not given),2.26
4,COc1cccc(COCC(=O)N2CCCC(n3ccnc3)C2)c1 (stereo not given),21.3
5,CC(C)C(=O)N1CCN(C(=O)c2cc(C(C)C)on2)[C@H]2CS(=O)(=O)C[C@H]21,-7.12
6,CC(NC(=O)NCCN1CCCCCC1=O)c1nncn1C (stereo not given),-10.1
7,CN1N=C(C(=O)NCc2ccc3c(c2)CCCN3C)CCC1=O,30.5
8,O=C(O)c1coc(COc2cccc(F)c2)n1,-4.57
9,Cn1cccc1C(=O)N1CCC2(CC1)CN(c1ccccn1)CCO2,-0.668
10,Cc1nc2c(c(C)c1CC(=O)Nc1ccc(Cl)cc1)c(=O)[nH]n2C,-2.37
11,COCCC(=O)N1C[C@@H]2COC[C@]2(COCc2cccnc2)C1,1.86
12,O=C(NC1CC1)[C@@H]1CCO[C@@H]2CCN(Cc3ccsc3)C[C@H]21,8.56
13,Cn1cccc1C(=O)N[C@@H]1CN(CC2CC2)[C@@H]2COC[C@@H]21,-1.14
14,O=C(c1cc(F)ccc1F)C1CCN(C(=O)c2cccnc2O)CC1,3.43
15,CC(C)=CCN1CCOC(Cn2nc(C)cc2C)C1 (stereo not given),3.22
16,CCOc1cccc(CNc2ccccc2C(=O)OC)c1O,-9.62
17,Cc1ccc(C(=O)N2CCC3(CC2)NC(=O)CC3c2ccccc2)cn1 (stereo not given),3.38
18,Cc1nnc2n1CCN(C(=O)c1cc(C)n(-c3ccccn3)c1C)C2,-9.47
19,Cc1cccc(-n2cc(C(=O)N3CCCC(n4ccnc4)C3)nn2)c1 (stereo not given),7.1
20,O=C1CCCN1Cc1ncn2c1CN(C(=O)c1cccc(F)c1)CCC2,-2.98

# Target: Sialic acid-binding Ig-like lectin 9 (Homo sapiens) (UniProt Q9Y336)
# Test: Hs-Siglec9 ALPHAscreen SOP 20170721
# Design: scale not given: direction of the effect not stated beside the values
# Settings: 10 µM
# Chain of Sialic acid-binding Ig-like lectin 9 (Homo sapiens) (Q9Y336 whole entry): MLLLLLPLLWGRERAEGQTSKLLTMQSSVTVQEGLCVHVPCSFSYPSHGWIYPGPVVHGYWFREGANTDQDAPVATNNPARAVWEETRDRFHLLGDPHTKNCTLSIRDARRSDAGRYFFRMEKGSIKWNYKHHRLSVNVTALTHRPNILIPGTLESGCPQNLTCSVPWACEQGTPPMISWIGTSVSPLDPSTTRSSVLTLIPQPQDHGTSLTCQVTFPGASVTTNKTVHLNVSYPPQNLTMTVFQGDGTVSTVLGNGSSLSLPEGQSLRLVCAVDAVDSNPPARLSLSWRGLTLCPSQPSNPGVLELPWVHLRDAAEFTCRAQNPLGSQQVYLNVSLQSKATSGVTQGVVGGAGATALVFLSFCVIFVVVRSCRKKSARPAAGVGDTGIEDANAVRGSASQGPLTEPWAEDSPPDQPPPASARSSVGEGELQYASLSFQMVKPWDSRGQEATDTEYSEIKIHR
row,Structure (SMILES),Percent Effect [%]
1,CC(=O)N1CCCC(Cc2cncc(Br)c2)CC1 (stereo not given),1.66
2,COc1ccc(C(CNC(=O)Nc2cn[nH]c2)N2CCOCC2)cc1 (stereo not given),0.747
3,Cc1cn2c(n1)CCC(NC(=O)c1ccc(CS(C)(=O)=O)cc1)C2 (stereo not given),4.15
4,Cc1cc(NC(=O)NCc2ccccc2OC(F)F)n(C)n1,-4.29
5,CN(C)CCNC(=O)CNC(=O)N1CCc2c([nH]c3ccc(Cl)cc23)C1,0.772
6,CN(Cc1cscn1)C1CCCN(Cc2noc(C3CC3)n2)C1 (stereo not given),-10.6
7,Nc1nc2c(c(=O)[nH]1)CCN(C(=O)c1cccc3nccnc13)C2,9.88
8,Cc1cccc(CNC(CN2CCN(C)CC2)c2ccccc2)c1 (stereo not given),17.7
9,CS(=O)(=O)N1CCCCCC1C1CCN(c2ncccc2C#N)CC1 (stereo not given),3.04
10,Cc1cccc(C(=O)NCCCN2CCN(c3ccccc3)CC2)c1,-11.3
11,CCOc1ccc(-c2ccnc(CC)n2)cc1C(=O)O,16.4
12,CS(=O)(=O)N1CCc2c(cccc2NC(=O)CC(F)(F)F)C1,-1.3
13,COc1ccccc1Oc1ncccc1CNC(=O)C(C)N1CCCC1 (stereo not given),29.1
14,CCOc1ccnc(N2CCN(C(=O)c3cccnc3O)CC2)n1,2.97
15,CC(C)c1nn(C)c(Cl)c1CNCc1ccc2c(c1)OCCO2,8.57
16,CC(C)COC(C)C(=O)NCc1cc(F)cc(F)c1 (stereo not given),10.1
17,Cc1nc(CN2CCOC(CNc3cccnn3)C2)cs1 (stereo not given),10.4
18,CCS(=O)(=O)N1CCC(c2nnc(Cn3cccn3)n2C2CC2)CC1,-1
19,OC[C@H]1CC[C@]2(CC1)CN(Cc1ccccn1)Cc1ccccc1O2,4.6
20,O=C(Cc1cccc(F)c1)N1CCCCC1c1ccn2ccnc2n1 (stereo not given),3.14

row,Structure (SMILES),Percent Effect [%]
1,NC(=O)Nc1cccc(Oc2ccccn2)c1,-0.357
2,CC(c1cccnc1)N(C)Cc1csc(-c2ccccn2)n1 (stereo not given),19.7
3,c1cnnc(NCC2CN(Cc3cccc4c3OCCO4)CCO2)c1 (stereo not given),4.61
4,COc1cccc(COCC(=O)N2CCCC(n3ccnc3)C2)c1 (stereo not given),-4.82
5,CC(C)C(=O)N1CCN(C(=O)c2cc(C(C)C)on2)[C@H]2CS(=O)(=O)C[C@H]21,11.2
6,CC(NC(=O)NCCN1CCCCCC1=O)c1nncn1C (stereo not given),13.4
7,CN1N=C(C(=O)NCc2ccc3c(c2)CCCN3C)CCC1=O,-1.03
8,O=C(O)c1coc(COc2cccc(F)c2)n1,33.9
9,Cn1cccc1C(=O)N1CCC2(CC1)CN(c1ccccn1)CCO2,10.6
10,Cc1nc2c(c(C)c1CC(=O)Nc1ccc(Cl)cc1)c(=O)[nH]n2C,20.4
11,COCCC(=O)N1C[C@@H]2COC[C@]2(COCc2cccnc2)C1,-1.48
12,O=C(NC1CC1)[C@@H]1CCO[C@@H]2CCN(Cc3ccsc3)C[C@H]21,0.445
13,Cn1cccc1C(=O)N[C@@H]1CN(CC2CC2)[C@@H]2COC[C@@H]21,25.9
14,O=C(c1cc(F)ccc1F)C1CCN(C(=O)c2cccnc2O)CC1,13.6
15,CC(C)=CCN1CCOC(Cn2nc(C)cc2C)C1 (stereo not given),-4.58
16,CCOc1cccc(CNc2ccccc2C(=O)OC)c1O,-4.44
17,Cc1ccc(C(=O)N2CCC3(CC2)NC(=O)CC3c2ccccc2)cn1 (stereo not given),7.94
18,Cc1nnc2n1CCN(C(=O)c1cc(C)n(-c3ccccn3)c1C)C2,3.77
19,Cc1cccc(-n2cc(C(=O)N3CCCC(n4ccnc4)C3)nn2)c1 (stereo not given),-13.5
20,O=C1CCCN1Cc1ncn2c1CN(C(=O)c1cccc(F)c1)CCC2,12
